High-throughput results from PubChem BioAssay.
USP2a inhib: inhibitors of human ubiquitin-specific protease USP2a; USP2a enzymatic assay, qHTS inhibition; Potency, µM (doses to about 38.3 µM), most hits filed as inhibitors; hit rate 0.1% among 60,000; AID 927; note: nearly all actives have a fitted effect of over 60% in size
Target sequence (O75604 whole entry, looked up): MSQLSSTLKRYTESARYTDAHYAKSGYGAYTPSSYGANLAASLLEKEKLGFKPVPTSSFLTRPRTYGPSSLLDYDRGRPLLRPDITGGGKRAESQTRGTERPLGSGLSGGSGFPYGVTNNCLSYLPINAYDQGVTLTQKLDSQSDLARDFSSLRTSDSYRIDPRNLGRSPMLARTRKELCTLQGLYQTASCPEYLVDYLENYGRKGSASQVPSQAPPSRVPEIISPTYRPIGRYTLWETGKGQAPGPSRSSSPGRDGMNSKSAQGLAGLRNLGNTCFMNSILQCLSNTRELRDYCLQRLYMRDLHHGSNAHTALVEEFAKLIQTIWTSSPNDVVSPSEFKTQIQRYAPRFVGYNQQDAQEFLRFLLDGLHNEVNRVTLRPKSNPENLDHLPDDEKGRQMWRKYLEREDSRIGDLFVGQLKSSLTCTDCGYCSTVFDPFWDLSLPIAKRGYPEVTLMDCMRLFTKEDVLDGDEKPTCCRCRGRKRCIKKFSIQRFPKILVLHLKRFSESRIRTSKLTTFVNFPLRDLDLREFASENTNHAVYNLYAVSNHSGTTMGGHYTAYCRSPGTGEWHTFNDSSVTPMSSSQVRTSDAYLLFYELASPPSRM
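Inhibition is measured in a cell-free coupled assay with 20 nM USP2 core, 20 nM Ub-PLA2 and 20 uM NBD C6-HPC, 2.5 h incubation. Activity normalized to NEM control.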
Ub-GFP proteasome: inhibits proteasome, raising ubiquitin-GFP reporter fluorescence; Ubiquitin-GFP reporter cells, proteasome inhibition, GFP fluorescence; response scale: untreated = 0%, 10 µM MG-132 = 100%; Potency, µM (highest dose often 45.9 µM), actives largely listed as activators; 67,000 tested, under 10 active; active = well fitted activation curve with a large enough effect, not every such curve was filed as active; inconclusive = small, poorly fitted or top-dose-only effect, or another doubt; inactive = no such curve, though single readings can be large or run the other way
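U2OS cells stably expressing ubiquitin(G76V)-GFP, seeded overnight in 0.5% FBS medium, were exposed to compounds (qHTS, 46 uM to 2.9 nM) for 4 hr at 37 °C. GFP-positive cells were counted by laser cytometry (488 ex/515 em), normalized between basal and 10 uM MG-132.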
Hsp90 Hop PPI: changes Hsp90-Hop TPR2A binding signal, up or down. AlphaScreen TPR2A-His6 binding biotin-Hsp90 C-terminal peptide. hit rate 0.44% among 71,000. Potency, µM (highest dose often 57 µM). AID 595; active = well fitted curve in either direction with a large enough effect; inconclusive = small, poorly fitted or top-dose-only effect, or another doubt
BRCT PPI red: inhibitors of human BRCA1 BRCT-phosphoprotein interaction (red fluorophore). P38398. BRCT-phosphopeptide binding, red fluorescence polarization. Potency, µM (top dose mostly 76.9 µM), most hits filed as inhibitors. hit rate 0.03% among 75,000
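Fluorescence polarization: 100 nM His-tagged BRCA1 BRCT with 100 nM TAMRA-labelled phospho-BACH1 decapeptide, phosphate buffer pH 7.3 with 150 mM NaCl, DTT, 0.01% Tween 20; 12 min RT. Binding inhibition seen as FP decrease.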
BRCT PPI green: inhibitors of human BRCA1 BRCT-phosphoprotein interaction (green fluorophore); P38398; BRCA1 BRCT-phosphopeptide binding, green fluorescence polarization; Potency, µM (top dose mostly 76.9 µM), usual class: inhibitors; hit rate 0.05% among 75,000
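Compounds were incubated for 12 min at room temperature with a complex of 100 nM fluorescein-tagged pBACH1 decapeptide and 250 nM His-tagged BRCT protein. Buffer was phosphate pH 7.3 with EDTA, DTT and Tween 20. Disruption of binding lowers the polarization signal.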
YjeE inh: displaces an ADP probe from E. coli YjeE (TsaE); P0AF67; purified YjeE enzyme, qHTS inhibition assay; Potency, µM; hit rate 0.05% among 71,000; AID 605
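Fluorescence polarization of a BODIPY Texas Red–ADP probe (2 uM) bound to purified YjeE (10 uM) was read after 15 min room-temperature incubation with compounds. Loss of polarization marks inhibitors; ADP serves as titrated control.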
Large screens that a line does not name were inactive; ! = repeats disagree. Rows were chosen to be rich in hits. Some 0.47% of all compounds tested hit in one or more screens of this group. Unless noted, calls come from the whole dose curve; as a rule, active = well fitted curve in the direction sought with a large enough effect; inconclusive = small, poorly fitted or top-dose-only effect, or another doubt; inactive = no such curve, though single readings can be large; an effect the other way counts as inactive or inconclusive.

COc1cccc(OC)c1C(=O)NC1C(=O)N2C1SC(C)(C)C2C(=O)O (stereo not drawn)	none (no result: Ub-GFP proteasome, Hsp90 Hop PPI, YjeE inh)
CCCc1ccc(Oc2cn[nH]c2-c2ccc(O)cc2O)cc1	USP2a inhib 3.98µM
C1=CC2c3ccccc3NC(c3ccncc3)C2C1 (stereo not drawn)	Hsp90 Hop PPI inconclusive (no result: USP2a inhib)
COc1cccc2c1C(=O)c1c(O)c3c(c(O)c1C2=O)C[C@@](O)(C(C)=O)C[C@@H]3O[C@H]1C[C@H](N)[C@H](O)[C@H](C)O1	Hsp90 Hop PPI inconclusive, BRCT PPI red 15.8µM (no result: USP2a inhib)
O=C(O)c1cccnc1C(=O)O	Hsp90 Hop PPI 3.16µM
CC(=O)[C@H](CC(C)C)NC(=O)[C@@H](CC(C)C)NC(=O)[C@H](CC(C)C)NC(=O)OCc1ccccc1	Ub-GFP proteasome 0.794µM (no result: USP2a inhib)
COc1ccc(Oc2cn[nH]c2-c2ccc(O)cc2O)cc1	none
O=S(=O)(NCCCCCCc1ccccc1)c1cccc2c(Cl)cccc12	Hsp90 Hop PPI 39.8µM (no result: USP2a inhib)
O=C(CCCCCCCCCCCCC1CCCC1)Nc1ccc(S(=O)(=O)c2ccc(NC(=O)CCCCCCCCCCCCC3CCCC3)cc2)cc1	USP2a inhib 25.1µM (no result: Ub-GFP proteasome, Hsp90 Hop PPI, YjeE inh)
O=Nc1c(-c2c(O)[nH]c3ccccc23)[nH]c2ccccc12	USP2a inhib inconclusive, Hsp90 Hop PPI 12.6µM!
CC(C)c1nc2oc3c(N4CCNCC4)ncnc3c2c2c1CCC2	none
CC(=O)NC(CC(C)C)C(=O)NC(Cc1ccccc1)C(N)=O (stereo not drawn)	none
COc1ccc(O[C@H]2C=C[C@@H](c3ccccc3)O[C@H]2COC(=O)CC/C(C)=N\O[C@@H](C)c2cn([C@H](CO)Cc3ccccc3)nn2)cc1	none (no result: USP2a inhib, Ub-GFP proteasome, Hsp90 Hop PPI, YjeE inh)
NC(=O)c1ccccc1N=Cc1ccccn1	none
CSc1nc(N)c2ncn([C@@H]3O[C@@H](COP(=O)(O)OP(=O)(O)OP(=O)(O)O)[C@@H](O)[C@H]3O)c2n1	none
O=C1c2ccccc2-c2onc3ccc(NCCCn4ccnc4)c1c23	Hsp90 Hop PPI 25.1µM, BRCT PPI red 0.631µM, BRCT PPI green 0.794µM, YjeE inh 25.1µM
CC(C)n1c(Nc2ccccc2)nc2ccccc21	none
O=C(O)c1ccc(Cl)c2c1C1C=CCC1C(c1ccccn1)N2 (stereo not drawn)	Hsp90 Hop PPI inconclusive, BRCT PPI red 31.6µM, BRCT PPI green 31.6µM, YjeE inh 39.8µM (no result: USP2a inhib)
N#CCCn1c(=O)c(-c2ccc(Cl)cc2)nc2cnc(N3CCNCC3)nc21	none
COC(=O)[C@@]1(Cc2ccc(OC)cc2)[C@H]2c3cc(C(=O)N4CCCC4)n(CCc4ccc(O)c(OC)c4)c3C[C@H]2CN1C(=O)c1ccccc1	none (no result: USP2a inhib, Ub-GFP proteasome)
CC(C)OC(=O)c1c(NC(=O)c2cccs2)sc2c1CCCC2	Hsp90 Hop PPI 25.1µM
O=[N+]([O-])c1ccc2c(N=Nc3ccc4ccccc4c3O)c(O)cc(S(=O)(=O)O)c2c1	Hsp90 Hop PPI inconclusive, YjeE inh 7.94µM (no result: USP2a inhib)
COCCn1c(=O)c(-c2cn(C)c3ccccc23)nc2cnc(Oc3ccccc3)nc21	Hsp90 Hop PPI 3.16µM
C[C@@H]1Oc2ccc(C(=O)C[C@@H](C(=O)O)c3ccc4c(c3)OCO4)cc2O1	none (no result: USP2a inhib)
CN(C)Cc1ccccc1-c1nc(N(C)Cc2ccco2)c2ccccc2n1	none
O=C(NCC1CCCO1)c1sc(=S)n2c1[nH]c(=O)c1ccc(C(=O)N3CCCCC3)cc12 (stereo not drawn)	USP2a inhib 2µM
O=C(Nc1nc(-c2ccc(Cl)s2)cs1)c1cccs1	none (no result: Ub-GFP proteasome)
O=C(O)CSc1cc(-c2ccccc2)nc2ccccc12	none (no result: USP2a inhib)
CC(C)n1c2ccccc2c2nc3ccccc3nc21	Hsp90 Hop PPI 31.6µM
O=S(=O)(O)c1ccc2c(N=Nc3cccc4ccccc34)c(O)c(S(=O)(=O)O)cc2c1	none (no result: USP2a inhib)
CC(C)C(=O)NC(c1ccco1)c1ccc2cccnc2c1O (stereo not drawn)	Hsp90 Hop PPI 10µM
COc1ccc2noc3c2c1C(=O)c1ccccc1-3	Hsp90 Hop PPI inconclusive, BRCT PPI green 3.16µM
CCC(O)OC(O)CC (stereo not drawn)	none (no result: USP2a inhib, Ub-GFP proteasome)
Cc1ccc2c(c1)c1c(n2C)C(C(N)=O)CCC1 (stereo not drawn)	USP2a inhib 6.31µM
COc1ccc(C(NC(C)=O)c2ccc3cccnc3c2O)c(OC)c1 (stereo not drawn)	Hsp90 Hop PPI 15.8µM
CC(C)c1nc2oc3c(=O)[nH]cnc3c2c2c1CCC2	USP2a inhib 1.58µM
